This is a sample that favours compounds with a hit; in the whole collection about 3.1% have one here.
BoNT-F LC inh: blocks Botulinum neurotoxin F light chain protease. AID 588497. hit rate 0.22% among 360,000. Multiplex microsphere protease cleavage assay, flow cytometry. inhibition, % at 10 µM; in the data active means inhibition above about 35%, passing the limit was not always enough; inconclusive means no clear call, values can overlap the other calls
Anthrax LF inh2: blocks Bacillus anthracis lethal factor protease | inhibition, % at 10 µM | AID 588501 | P15917 | hit rate 0.12% among 360,000 | multiplex microsphere protease cleavage assay, LF
Target sequence (P15917 whole entry, looked up): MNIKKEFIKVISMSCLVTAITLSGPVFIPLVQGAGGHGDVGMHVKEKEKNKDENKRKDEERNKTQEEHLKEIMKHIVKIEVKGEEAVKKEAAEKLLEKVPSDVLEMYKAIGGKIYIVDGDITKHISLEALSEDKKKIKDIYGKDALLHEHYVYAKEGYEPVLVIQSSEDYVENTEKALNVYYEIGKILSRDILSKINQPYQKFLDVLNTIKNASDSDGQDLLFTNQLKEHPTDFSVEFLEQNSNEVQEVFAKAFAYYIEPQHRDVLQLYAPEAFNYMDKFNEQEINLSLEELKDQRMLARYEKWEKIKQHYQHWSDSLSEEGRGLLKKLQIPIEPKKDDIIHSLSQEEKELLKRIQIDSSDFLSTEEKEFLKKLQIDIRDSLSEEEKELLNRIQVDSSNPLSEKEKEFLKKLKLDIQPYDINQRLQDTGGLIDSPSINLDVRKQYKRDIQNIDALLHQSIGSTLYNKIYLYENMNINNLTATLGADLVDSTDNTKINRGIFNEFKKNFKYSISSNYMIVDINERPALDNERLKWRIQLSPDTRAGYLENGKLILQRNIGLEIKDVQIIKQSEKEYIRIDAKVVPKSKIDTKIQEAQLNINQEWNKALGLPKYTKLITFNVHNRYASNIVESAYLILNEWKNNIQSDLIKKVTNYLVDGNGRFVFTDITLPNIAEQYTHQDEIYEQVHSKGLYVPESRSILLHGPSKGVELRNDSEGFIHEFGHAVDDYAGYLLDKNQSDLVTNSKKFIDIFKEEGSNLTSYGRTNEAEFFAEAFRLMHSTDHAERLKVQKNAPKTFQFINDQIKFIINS
Autofluor counter: flagged as autofluorescent in microsphere protease counterscreen | compound autofluorescence counterscreen, microsphere flow cytometry; active compounds read high | hit rate 3.1% among 360,000 | fluorescence intensity (no concentration beside the values); in the data active means fluorescence intensity above about 16000; inconclusive means no clear call, values can overlap the other calls
SSB-PriA inh: blocks PriA binding to SSB C-terminal tail | inhibition, % at 33 µM | AlphaScreen SSBct-PriA binding, biotinylated peptide | AID 1272365 | hit rate 0.6% among 430,000; in the data active means inhibition mostly above about 37%, no sharp cut-off; inactive means mostly below about 20%
BoNT A protease: inhibitors of Botulinum neurotoxin A light chain protease; multiplex microsphere protease substrate cleavage, flow cytometry; inhibition, % at 10 µM; hit rate 0.17% among 360,000
Hits are given with their value; – = inactive; ? = inconclusive; · = not tested or not shown. Unless noted, no stated cut-off is given here; in the data, active means inhibition above about 30%; inconclusive means no clear call, values can overlap the other calls; inactive means below that.

SMILES	BoNT-F LC inh	Anthrax LF inh2	Autofluor counter	SSB-PriA inh	BoNT A protease
O=C(c1ccc(Br)o1)N1CCC(S(=O)(=O)c2ccc(F)cc2)CC1	·	·	·	–	·
CCC(CC)C(=O)NCCc1ccc(S(N)(=O)=O)cc1	–	–	21021	–	–
CCOc1ccc(C2=Nn3c(nnc3-c3cccnc3)SC2)cc1	–	–	20067	–	?
Cc1cc(=O)[nH]c(SCc2nc3ccccc3s2)n1	–	–	–	–	–
CCn1c(SCC(=O)Nc2cc(C)on2)nc2c1c(=O)n(C)c(=O)n2C	–	–	24541	–	?
CCC(=O)Nc1nnc(SCc2ccccc2F)s1	–	–	–	–	–
COc1cccc2c1C(=O)c1c(O)c3c(c(O)c1C2=O)C[C@@](O)(C(=O)CO)C[C@@H]3O[C@H]1C[C@H](N)[C@@H](O)[C@H](C)O1	–	–	–	46	–
CCn1c(=O)c2c(O)cc(=O)oc2c2ccccc21	–	–	22829	–	?
CC(C)c1ccccc1NC(=O)COC(=O)CCN1C(=O)/C(=C\C=C\c2ccccc2)SC1=S	–	–	–	–	40
Cc1cc(C)c(C)c(Cn2c(CN3CCOCC3)nc3ccccc32)c1C	·	·	·	–	·
COc1cccc(-c2csc(=Nc3ccc(Cl)cc3)n2N2CCOCC2)c1	·	·	·	68.0	·
Cc1ncoc1C(=O)Nc1ccccc1-c1ccccc1	–	–	23728	–	–
CCOC(=O)Cc1c(C)nc2nc(N)[nH]n2c1=O	·	·	·	–	·
COc1cccc(-c2cc(C(=O)N3CCCc4ccccc43)no2)c1	–	–	–	–	–
CCc1ccc(N2C(=O)c3sc4nnc(C)c(=O)n4c3C2=O)cc1	–	–	20580	–	–
Cc1ccc(NC(=O)Cc2ccc(F)cc2)cc1N1CCCCC1=O	·	·	·	–	·
O=C(COC(=O)[C@H](Cc1c[nH]c2ccccc12)NC(=O)c1ccc(Cl)cc1)Nc1ccc2c(c1)OCO2	–	–	21349	–	–
O=C(NCCNC(=O)c1cc(OCC(F)(F)F)ccc1OCC(F)(F)F)Nc1cccc(C(F)(F)F)c1	–	–	24354	–	?
Cc1ccc(C)c(N2CCN(C(=O)CCCn3c(=S)[nH]c4cc5c(cc4c3=O)OCO5)CC2)c1	–	–	17273	–	–
Cc1ccc(C2C3=C(CC(C)(C)CC3=O)NC3=C2C(=O)c2ccccc23)cc1 (stereo not drawn)	–	–	–	51	–
Cc1ccc(NC(=O)[C@H]2CCCN(c3ccc(-n4cncn4)nn3)C2)c(Br)c1	·	·	·	–	·
CCCCCOc1ccc(C(=O)Nc2nc3c(s2)C(=O)CC(C)(C)C3)cc1	·	·	·	–	·
CCOc1ccc(NC(=O)CSc2nnc(C3CC3)n2N)cc1	–	–	23438	–	–
O=C(O)c1ccc2c(c1)C(=O)N(Cc1ccc3c(c1)OCO3)C2=O	–	–	23047	–	–
Cc1cc(Nc2ccccc2N2CCOCC2)n2ncnc2n1	–	–	16563	–	–
SMILES	BoNT-F LC inh	Anthrax LF inh2	Autofluor counter	SSB-PriA inh	BoNT A protease
COCCOC(=O)c1c(C)oc2ccc(OCc3ccccc3)cc12	–	–	–	–	–
COc1ccc(NC(C)=O)cc1NC(=O)CSc1nnc(-c2ccccn2)n1Cc1ccco1	·	·	·	–	·
O=C(Nc1sc2c(c1C(=O)NCc1ccco1)CCCC2)c1ccc2c(c1)OCO2	–	–	21722	–	–
C=CCc1cccc2cc(C(=O)NCc3cccnc3)c(=O)oc12	–	–	–	–	–
O=C(c1ccc(Cl)cc1)c1oc2ccccc2c1CS(=O)c1ccc(Cl)cc1 (stereo not drawn)	–	–	22309	–	?
COc1ccccc1N1CCN(C(=O)CCn2c(=O)[nH]c3ccccc3c2=O)CC1	–	–	22600	–	?
CC(=O)c1c(C(C)=O)c(C)n(Cc2ccc3c(c2)OCO3)c1C	–	–	22217	–	–
CCc1ccccc1NC(=O)CSc1nc2c(sc3ncccc32)c(=O)n1Cc1ccccc1	·	·	·	–	·
CCN=C1S/C(=C\c2cc(OCC)c(O)cc2Br)C(=O)N1CC	72.5	30.2	–	–	–
O=C(O)c1[nH]c2ccccc2c1CC(=O)N1CCOCC1	–	–	19170	–	–
CCN(CC)S(=O)(=O)c1ccc(C(=O)NCc2nnc(SCC(=O)OC)n2C)cc1	–	–	18096	–	–
COc1cccc(OC)c1C(=O)Nc1ccc2c(c1)OCCO2	–	–	25227	–	–
CSc1ncccc1C(=O)NCC(O)c1ccoc1 (stereo not drawn)	·	·	·	–	·
CC(=O)Nc1ccc(S(=O)(=O)N2CCN(C(=O)c3cccnc3)CC2)cc1	–	–	23558	–	–
O=C(C1COc2ccccc2O1)N1CCCC(Oc2cnccn2)C1 (stereo not drawn)	·	·	·	–	·
Cc1ccc(CNc2ccc3c(c2)ncn3C)cc1	–	–	–	–	–
Nn1c(SCc2ccc(F)cc2)nnc1-c1ccncc1	55	?	–	–	–
Cn1nnnc1SCC(=O)NCc1cccc(C(=O)O)c1	–	–	20029	–	?
CCCC(C(=O)NC1CCCC1)N(C(=O)Cn1nnc(-c2ccc(C)o2)n1)c1ccccc1F (stereo not drawn)	–	–	–	–	–
CC(C)c1ccc(NC(=O)CCCn2nc(-c3ccc(F)cc3)ccc2=O)cc1	·	·	·	–	·
COc1ccc2nc(NC(=O)CSc3nnnn3C)sc2c1	–	–	–	–	–
CCC(=O)Nc1sccc1C(=O)OC	–	–	22995	–	?
Cc1ccc(-c2ccc(/C=C3/SC(=S)N(c4c(C)n(C)n(-c5ccccc5)c4=O)C3=O)o2)cc1	·	·	·	–	·
CCOc1ccc(-n2c(Cc3cc(=O)[nH]c(=O)[nH]3)nnc2SCC)cc1	–	–	19071	–	?
CO[C@@H](CNS(=O)(=O)c1ccc(C(F)(F)F)cc1)c1ccccc1Cl	·	·	·	–	·
SMILES	BoNT-F LC inh	Anthrax LF inh2	Autofluor counter	SSB-PriA inh	BoNT A protease
CCCCOC(=O)Nc1ccc(N2CCOCC2)cc1	–	–	20906	–	?
O=C(Nc1ccc(SCc2ccccn2)nn1)c1ccccc1	·	·	·	–	·
COCCNC(=O)CSc1nc2nc(C)cc(C)n2n1	–	–	22346	–	–
O=C(Nc1nc(-c2ccccc2)ns1)c1cccs1	–	–	22042	–	–
CCn1cc(C(=O)O)c(=O)c2cc(OC)ccc21	–	–	19754	–	–
COCCNC(=O)CN1CCC(NC(=O)Nc2ccc(C(F)(F)F)cc2)CC1	–	–	23251	–	–
S=C(Nc1ccccc1)N1CCn2c(nc3ccccc32)C1	–	–	–	–	–
Cc1ccc(NC(=O)CCCN2C(=O)/C(=C/C=C/c3ccccc3)SC2=S)cc1	–	–	–	–	–
CCOC(=O)N1CCN(C(=O)CSCC(=O)Nc2nc(-c3ccc(Cl)cc3)cs2)CC1	·	·	·	–	·
c1ccc(-c2nnc3sc(-c4ccco4)nn23)nc1	·	·	·	–	·
Cc1ccc(C(=O)CSc2n[nH]c(C)n2)cc1	–	–	–	–	–
Oc1ccc(CSc2ncccn2)c2cccnc12	·	·	·	76	·
O=C(N/N=C\c1c(O)ccc2ccccc12)C(c1ccccc1)c1ccccc1	·	·	·	–	·
CCC(C)NC(=O)c1ccccc1NC(=O)CN(c1ccc(OC)cc1)S(C)(=O)=O (stereo not drawn)	–	–	23469	–	–
COCCN1CCC(NC(=O)CCc2ccccc2)CC1	·	·	·	–	·
COc1cccc(NC(=O)CSc2nnc(Cc3cccs3)n2-c2ccc(C)cc2)c1	–	–	–	–	?
Cc1ccc(C)c(NC(=O)c2nnn(Cc3ccccc3C)c2N)c1	–	–	23851	–	–
CCOc1ccccc1/C=C1\Oc2c(ccc(O)c2CN2CCCCC2)C1=O	·	·	·	–	·

Source: PubChem BioAssay (several laboratories)
